This is part of a sample that, as a whole, favours compounds with a hit. Of some 79,000 tested, about 15% had one in any assay. The source made the active and inactive calls. Rule as the data show it: active = growth inhibition above about 70%; inactive = the rest. *1 amine or outer side, *2 acyl side, *3 side chain or, on linkers, in order; H or OH if unused. Where a SMILES comes first, the peptide text is derived from it. Bridges are numbered along the chain shown (N, C = ends). Roman numbers before positions name the chains, in order. [ ]: non-standard residue; d: D form. Actinocin(9to1) = Cc1c2oc3c(C)ccc(C(=O)[*:1])c3nc-2c(C(=O)[*:2])c(N)c1=O; NMeT = CN[CH](C(=O)O)[CH](C)O; Abu = CC[CH](N)C(=O)O; Sar = CNCC(=O)O

One test can be described thus: NCI Yeast Anticancer Drug Screen. Data for the mec2-1 strain (AID 157). To be noted: S. cerevisiae mec2-1 strain, at 50.0 µM, stronger effect = higher value. The method in brief: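 Yeast mec2-1 mutant treated with compound. Readout: growth inhibition vs vehicle controls.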
As for `CN(C)c1ccc(/C=C/c2ccccc2)cc1`, the growth inhibition is -6.15% (inactive).

For `OCC12OCC(O1)C(O)C(O)C2O` (stereo not given), the growth inhibition was 2.2% (inactive).

For `COc1cccc(S(=O)(=O)c2c(C)cc(C)cc2C)c1`, the growth inhibition was -12.6% (inactive).

`CC1(c2ccc3cccc(F)c3c2)OC(=O)c2ccccc21` (stereo not given): the growth inhibition was 1.65% (inactive).

`Nc1[nH]c(=S)[nH]c(=O)c1N=Cc1ccc2c(c1)OCO2`: the growth inhibition is 10% (inactive).

With `O=c1[nH]c(=O)c2nccnc2[nH]1`, the growth inhibition was -0.6% (inactive).

As for `O=C(O)c1ccc(Cl)cc1C(=O)c1ccc(Cl)cc1`, the growth inhibition is 8.75% (inactive).

`CCOC(=O)C1(C)CCC(C(=O)OC)C1=O` (stereo not given): the growth inhibition is -31.1% (inactive).

Take `CCCCCCC(c1ccc(N(C)C)cc1)c1ccc(N(C)C)cc1`: the growth inhibition is 15.7% (inactive).

Turning to `CCOC(=O)C(C(=O)OCC)=C(N)C(Cl)(Cl)Cl`, the growth inhibition was -1.6% (inactive).

Consider `COc1ccccc1OCc1nnc(SCC(=O)O)n1-c1ccccc1`, for which the growth inhibition was 3.4% (inactive).

In the case of `CCO/C([O-])=C(\C=N\S(=O)(=O)c1ccc(C)cc1)[n+]1ccc(C)cc1`, the growth inhibition was 14.7% (inactive).

`Cc1ccc2nc(CN(CCO)CCO)cc(=O)n2c1`: the growth inhibition was 4.95% (inactive).

As for `CCCCCCc1c(N)nc(N)[nH]c1=O`, the growth inhibition was 9.35% (inactive).

For `CN(C)CCSS(=O)(=O)O`, the growth inhibition was -23.1% (inactive).

In the case of `O=C(Nc1ccc(Cl)cc1)Nc1nnc(-c2cccc(-c3nnc(NC(=O)Nc4ccc(Cl)cc4)o3)c2)o1`, the growth inhibition is 34.3% (inactive).

Regarding `CC(CC(=O)O)(CC(=O)O)c1ccccc1`, the growth inhibition was -35.5% (inactive).

For `NCS(=O)(=O)O`, the growth inhibition was -23.1% (inactive).

On to `Cc1cc(=O)n2[nH]nnc2n1`, for which the growth inhibition is 17.6% (inactive).

Regarding `Cc1cccc(C(C)(C)C)c1NC(=O)CC1C(=O)Nc2ccccc2S1(=O)=O` (stereo not given), the growth inhibition was 1.8% (inactive).

For the molecule `C(=C\C(SCc1ccccc1)SCc1ccccc1)/c1ccccc1`, the growth inhibition is -60% (inactive).

`Cc1ccc(C)n1N(c1ccccc1)c1ccccc1`: the growth inhibition was 7.1% (inactive).

Turning to `CCCCc1c2c(nc3c1CCCC3=O)C(=O)CCC2`, the growth inhibition was -1.95% (inactive).

On to `COc1cccc(C2c3cc4c(cc3OC(C)(O)C2C)OCO4)c1OC` (stereo not given), for which the growth inhibition was 4.05% (inactive).

With `CCC(N)C(=O)NC(C(N)=O)C(C)C` (stereo not given) (H-[Abu]-Val-NH2; configuration not given here), the growth inhibition was -9.75% (inactive).

`O=C1c2cc3c(cc2CC12Cc1cc4c(cc1C2)CCC4)CCC3`: the growth inhibition is 1.4% (inactive).

Regarding `Cc1cccc(C)c1NC(=O)C(=O)CC(=O)CO`, the growth inhibition was -18.3% (inactive).

Take `CCCCC(=O)c1ccc2ccccc2c1O`: the growth inhibition was -6.35% (inactive).

Turning to `C1CC2CCC1CN(C1COC(N3CC4CCC(CC4)C3)CO1)C2` (stereo not given), the growth inhibition is 1.55% (inactive).

Regarding `c1ccc(Nc2ccc3ccccc3n2)cc1`, the growth inhibition was 4.75% (inactive).

In the case of `O=c1c2c(-c3ccccc3)onc2n(-c2ccccc2)c(=O)n1-c1ccccc1`, the growth inhibition is 4.5% (inactive).

With `Cc1c2oc3c(C)ccc(C(=O)NC4C(=O)NC(C(C)C)C(=O)N5CCCC5C(=O)N(C)CC(=O)N(C)C(C(C)O)C(=O)OC4C)c3nc-2c(C(=O)NC2C(=O)NC(C(C)C)C(=O)N3CCCC3C(=O)N(C)CC(=O)N(C)C(C(C)O)C(=O)OC2C)c(N)c1=O` (stereo not given) (I: TVP[Sar][NMeT] / II: TVP[Sar][NMeT]; ester I:1-I:C, II:1-II:C; linker I:N-II:N via Actinocin(9to1); configuration not given here), the growth inhibition was -21% (inactive).

In the case of `CCCCCCCCCCCCCCCCCC[N+](C)(C)Cc1c(Cl)c(Cl)c(Cl)c(Cl)c1Cl`, the growth inhibition is 8.9% (inactive).

Regarding `C/C(=N\NC(=O)c1ccccc1O)c1cccc(/C(C)=N/NC(=O)c2ccccc2O)n1.O=S(=O)([O-])[O-].[Fe+2]`, the growth inhibition was 38.8% (inactive).

Take `CC1=CN2C(c3ccc(Cl)cc3)=NON(c3ccc(C)cn3)C2C=C1` (stereo not given): the growth inhibition is -4.75% (inactive).

Turning to `O=C(Nc1ccccc1)C1(Cl)CCCCC1`, the growth inhibition was -7.35% (inactive).

With `O=C(O)CCCc1ccc(O)cc1`, the growth inhibition is 11.7% (inactive).

On to `COc1cc(/C=C2\SC(=S)N(/C=C(/C#N)C(=O)c3ccc4ccccc4c3)C2=O)cc(OC)c1OC`, for which the growth inhibition is 11.8% (inactive).

As for `NC(N)=NCCCC(O)C(=O)O` (stereo not given), the growth inhibition was -11.8% (inactive).

In the case of `CNn1c(-c2ccccc2)n[nH]c1=O`, the growth inhibition is 2.85% (inactive).

The nature of a further test: NCI Yeast Anticancer Drug Screen. Data for the sgs1 mgt1 strain (AID 161).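 Also: 0% = growth of cultures given vehicle only.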 To be noted: S. cerevisiae sgs1 mgt1 strain, at 50.0 µM, stronger effect = higher value. The method in brief: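 Genetically altered yeast, compound exposure, growth inhibition relative to vehicle.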
On to `CN(C)c1ccc(/C=C/c2ccccc2)cc1`, for which the growth inhibition is -8.95% (inactive).

With `OCC12OCC(O1)C(O)C(O)C2O` (stereo not given), the growth inhibition is 1.35% (inactive).

Consider `COc1cccc(S(=O)(=O)c2c(C)cc(C)cc2C)c1`, for which the growth inhibition is -12.8% (inactive).

In the case of `CC1(c2ccc3cccc(F)c3c2)OC(=O)c2ccccc21` (stereo not given), the growth inhibition is -2.95% (inactive).

For `Nc1[nH]c(=S)[nH]c(=O)c1N=Cc1ccc2c(c1)OCO2`, the growth inhibition was 61.4% (inactive).

Take `O=c1[nH]c(=O)c2nccnc2[nH]1`: the growth inhibition was -10.7% (inactive).

As for `O=C(O)c1ccc(Cl)cc1C(=O)c1ccc(Cl)cc1`, the growth inhibition is -2.55% (inactive).

Regarding `CCOC(=O)C1(C)CCC(C(=O)OC)C1=O` (stereo not given), the growth inhibition is -54.8% (inactive).

For the molecule `CCCCCCC(c1ccc(N(C)C)cc1)c1ccc(N(C)C)cc1`, the growth inhibition was -4.45% (inactive).

For the molecule `CCOC(=O)C(C(=O)OCC)=C(N)C(Cl)(Cl)Cl`, the growth inhibition is -9.9% (inactive).

As for `COc1ccccc1OCc1nnc(SCC(=O)O)n1-c1ccccc1`, the growth inhibition was 2.45% (inactive).

Consider `CCO/C([O-])=C(\C=N\S(=O)(=O)c1ccc(C)cc1)[n+]1ccc(C)cc1`, for which the growth inhibition is 12.2% (inactive).

For the molecule `Cc1ccc2nc(CN(CCO)CCO)cc(=O)n2c1`, the growth inhibition was 40.5% (inactive).

For the molecule `CCCCCCc1c(N)nc(N)[nH]c1=O`, the growth inhibition was -11.2% (inactive).

As for `CN(C)CCSS(=O)(=O)O`, the growth inhibition is -26.3% (inactive).

For `O=C(Nc1ccc(Cl)cc1)Nc1nnc(-c2cccc(-c3nnc(NC(=O)Nc4ccc(Cl)cc4)o3)c2)o1`, the growth inhibition was 36.4% (inactive).

Take `CC(CC(=O)O)(CC(=O)O)c1ccccc1`: the growth inhibition was -11.2% (inactive).

For the molecule `NCS(=O)(=O)O`, the growth inhibition is -18.9% (inactive).

For `Cc1cc(=O)n2[nH]nnc2n1`, the growth inhibition was 26.4% (inactive).

`Cc1cccc(C(C)(C)C)c1NC(=O)CC1C(=O)Nc2ccccc2S1(=O)=O` (stereo not given): the growth inhibition is -4.4% (inactive).

Take `C(=C\C(SCc1ccccc1)SCc1ccccc1)/c1ccccc1`: the growth inhibition was -27.8% (inactive).

Consider `Cc1ccc(C)n1N(c1ccccc1)c1ccccc1`, for which the growth inhibition was 2.65% (inactive).

`CCCCc1c2c(nc3c1CCCC3=O)C(=O)CCC2`: the growth inhibition is -14.7% (inactive).

As to `COc1cccc(C2c3cc4c(cc3OC(C)(O)C2C)OCO4)c1OC` (stereo not given), the growth inhibition is 39.5% (inactive).

Take `CCC(N)C(=O)NC(C(N)=O)C(C)C` (stereo not given) (H-[Abu]-Val-NH2; configuration not given here): the growth inhibition is -1.55% (inactive).

`O=C1c2cc3c(cc2CC12Cc1cc4c(cc1C2)CCC4)CCC3`: the growth inhibition is -8% (inactive).

As for `Cc1cccc(C)c1NC(=O)C(=O)CC(=O)CO`, the growth inhibition was 14.1% (inactive).

Take `CCCCC(=O)c1ccc2ccccc2c1O`: the growth inhibition is 3.9% (inactive).

Turning to `C1CC2CCC1CN(C1COC(N3CC4CCC(CC4)C3)CO1)C2` (stereo not given), the growth inhibition was 9.7% (inactive).

As to `c1ccc(Nc2ccc3ccccc3n2)cc1`, the growth inhibition is 40.5% (inactive).

As to `O=c1c2c(-c3ccccc3)onc2n(-c2ccccc2)c(=O)n1-c1ccccc1`, the growth inhibition is 13.2% (inactive).

Turning to `Cc1c2oc3c(C)ccc(C(=O)NC4C(=O)NC(C(C)C)C(=O)N5CCCC5C(=O)N(C)CC(=O)N(C)C(C(C)O)C(=O)OC4C)c3nc-2c(C(=O)NC2C(=O)NC(C(C)C)C(=O)N3CCCC3C(=O)N(C)CC(=O)N(C)C(C(C)O)C(=O)OC2C)c(N)c1=O` (stereo not given) (I: TVP[Sar][NMeT] / II: TVP[Sar][NMeT]; ester I:1-I:C, II:1-II:C; linker I:N-II:N via Actinocin(9to1); configuration not given here), the growth inhibition was -3.3% (inactive).

Consider `CCCCCCCCCCCCCCCCCC[N+](C)(C)Cc1c(Cl)c(Cl)c(Cl)c(Cl)c1Cl`, for which the growth inhibition is 20.4% (inactive).

Consider `C/C(=N\NC(=O)c1ccccc1O)c1cccc(/C(C)=N/NC(=O)c2ccccc2O)n1.O=S(=O)([O-])[O-].[Fe+2]`, for which the growth inhibition was 39.5% (inactive).

As to `CC1=CN2C(c3ccc(Cl)cc3)=NON(c3ccc(C)cn3)C2C=C1` (stereo not given), the growth inhibition was 0.65% (inactive).

Consider `O=C(Nc1ccccc1)C1(Cl)CCCCC1`, for which the growth inhibition was -8.7% (inactive).

As for `O=C(O)CCCc1ccc(O)cc1`, the growth inhibition is 8.4% (inactive).

`COc1cc(/C=C2\SC(=S)N(/C=C(/C#N)C(=O)c3ccc4ccccc4c3)C2=O)cc(OC)c1OC`: the growth inhibition is 53.4% (inactive).

With `NC(N)=NCCCC(O)C(=O)O` (stereo not given), the growth inhibition was -6.85% (inactive).

Take `CNn1c(-c2ccccc2)n[nH]c1=O`: the growth inhibition is 11.4% (inactive).

The record behind these values is PubChem BioAssay (NCI).
